Data reported in PubChem BioAssay AID651635 (National Center for Advancing Translational Sciences (NCATS), 2013).
In all, about 400,000 compounds went through this assay and about 1,900 (0.47%) were called active. Another 14% or so got no clear call; they are omitted. Calls come from the whole dose curve; as a rule, active = well fitted cell-killing curve with a large enough effect; inconclusive = small, poorly fitted or top-dose-only effect, or effect the other way; inactive = no such curve, though single readings can be large or run the other way. What follows is part of a selection rich in actives, with near analogues and random picks from the rest. Entries that show only a call come without a potency.

Assay: Viability Counterscreen for Primary qHTS for Inhibitors of ATXN expression; note: nearly all actives have a fitted effect of over 40% in size
Conditions: S2 cells (HEK-293 line with an ATXN2-luciferase reporter) viability, CellTiter-Fluor protease fluorescence, 24 h; series mostly up to 56.7 µM
Source text: Spinocerebellar ataxia type 2 (SCA2) is a multisystem neurodegenerative disease caused by a dominantly-acting mutation leading to expansion of a polyQ domain in the ataxin-2 protein (ATXN2). SCA2 patients develop progressive ataxia and later lose function in other neuronal systems. Prominent parkinsonian signs develop in some patients. Similar to many neurodegenerative disorders, no symptomatic or disease-modifying treatments are known.
The primary objective of the proposed research is to identify compounds inhibiting ATXN2 expression and to test them for efficacy in SCA2 mouse models. To this end, we have developed a cell-based assay paired with an in vivo mouse model using identical luciferase expression constructs. This approach takes advantage of an ATXN2-luciferase transgene, with the luciferase gene flanked by the upstream and downstream portions of the ATXN2 gene. This primary assay was tested against the NIH Molecular Libraries Small Molecule Repository (MLSMR).
NIH Chemical Genomics Center [NCGC]
NIH Molecular Libraries Probe Centers Network [MLPCN]
Assay Submitter (PI): Daniel Scoles, University of Utah
PROTOCOL TABLE (as described by Inglese J, Shamu CE and Guy RK. 2007)
SEQUENCE No. (e.g., 1, 2, 3, etc.); […] (e.g., Cells, Incubation, Reagent, etc.); VALUE; DESCRIPTION.
1; Cells; 4 uL; white, solid bottom, 1536-well Greiner assay plate.
2; Incubation; 2 hr; 37 degree C in 5% humidified CO2.
3; Compounds; 23 nL; Kalypsis pintool (Wako USA) equipped with a 1536-well pin head.
4; Incubation; 24 hr; 37 degree C in 5% humidified CO2.
5; Reagent; 1 uL; Gly-Phe-7-Amino-4-trifluoromethylcoumarin.
6; Incubation; 30 min; 37 degree C in 5% humidified CO2.
7; Detection; Fluorescence; ViewLux plate reader (PerkinElmer).
8; Reagent; 3 uL; SteadyGlo luciferase solution (Promega).
9; Incubation; 5 min; room temperature.
10; Detection; Luminescence; ViewLux plate reader (PerkinElmer).
NOTES (numbers refer to Sequence numbers above)
1. S2 cells expressing ATXN2-luciferase reporter were suspended in phenol-red free DMEM and dispensed in assay plates using a Multidrop Combi dispenser (Thermo Fisher Scientific).
2. Assay plates were incubated. Evaporation was prevented by covering assay plates with metal lids containing holes to allow gas diffusion.
3. […] Vehicle-only plates, with DMSO being pin-transferred to columns 5-48, were inserted uniformly at the beginning and the end of each library to monitor and record any shifts in assay performance.
5. 125 uM Gly-Phe-7-Amino-4-trifluoromethylcoumarin (MP Biomedicals) working concentration was used at a final concentration of 25 uM.
7. To assess cell viability; the assay plates were read using the ViewLux high-throughput CCD imager (PerkinElmer), wherein single end-point fluorescence measurement was acquired (excitation 405/10; emission 540/25 nm).
8. Detection reagent SteadyGlo Luciferase (Promega) was added to the assay plate.
10. Luminescence is then measured on the ViewLux imager equipped with a clear emission filter using a 2 sec exposure. All screening operations were performed on a fully integrated robotic system (Kalypsys) containing one RX-130 and two RX-90 anthropomorphic robotic arms (Staubli).
Inglese J, Shamu CE and Guy RK, Reporting data from high throughput screening of small molecule libraries, Nature Chemical Biology, 2007, 3(8): 438-441. doi.org/10.1038/nchembio0807-438.
Potency is the fitted concentration of half-maximal effect.

SMILES	Potency
CCOC(=O)c1c(C)c(C(=O)N2CCC3(CC2)OCCO3)c(C)n1CC	inactive
CC1=C(C(=O)O)N2C(=O)[C@@H](N)[C@H]2SC1	inactive
CN(Cc1cccc2ncccc12)C(=O)c1cnn(-c2nccc(-c3ccccc3F)n2)c1C1CC1	22.4 µM (active)
CCC(=NCCc1ccccc1)c1c(O)n(C2CCCCC2)c(=O)[nH]c1=O	inactive
O=C(CSc1ccccc1)Nc1ccc(C(=O)Nc2cccc(O)c2)cc1	inactive
CC(Cc1ccccc1)NC=O (stereo not given)	inactive
CCOC(=O)[C@]12Cc3ccccc3[C@H]1N(C1CCCCC1)C(=O)c1cc(OC)ccc12	10 µM (active)
CCOC(=O)[C@]12Cc3cc(OC)ccc3[C@H]1N(C(C)C)C(=O)c1ccccc12	11.2 µM (active)
CC(=O)NC(=O)NC(C)Cc1ccccc1 (stereo not given)	inactive
CN1[C@@H]2CC[C@H]1CC(OC(=O)c1cc(Cl)cc(Cl)c1)C2 (stereo not given in full)	inactive
NCC(O)c1ccc(O)cc1 (stereo not given)	inactive
O=C(Cn1c(=O)n(CC2CS2)c2ccccc21)N1CCCCC1 (stereo not given)	inactive
COc1cccc(-c2ccc(O)c(CNC3CN4CCC3CC4)c2)n1 (stereo not given)	inactive
Cc1cc(OCc2cc(C(=O)O)oc2C)c2c3c(c(=O)oc2c1)CCCC3	inactive
Clc1ccc([C@@H]2C[C@H]3CC[C@@H]2N3)cn1	inactive
Cc1ccc(N2C(=O)NC(=O)C(CCc3ccncc3)(Cc3cccc(Cl)c3Cl)C2=O)cc1 (stereo not given)	inactive
O=c1[nH]c2ccccc2n1C1CCN(C(c2ccccc2)c2nnnn2Cc2ccccc2)CC1 (stereo not given)	7.08 µM (active)
CN(C)c1ccc(/C=C2\CC3C4CC=C5CC(O)CCC5(C)C4CCC3(C)C2=O)cc1 (stereo not given)	inactive
CCOC(=O)c1c(-c2ccccc2)oc2ccc(OC(=O)N(C)C)cc12	inactive
O=c1[nH]c2ccccc2n1C1CCN(C(c2ccnc3ccccc23)c2nnnn2Cc2ccccc2)CC1 (stereo not given)	12.6 µM (active)
C[C@]12CC[C@@H]3C(=CCc4cc(O)ccc43)[C@@H]1CCC2=O	inactive
CCN1C[C@@]2(COC)CC[C@H](OC)[C@]34[C@@H]1[C@]1(OCO[C@@]15C[C@@H](OC)C1C[C@H]3[C@H]5[C@@H]1OC)[C@H](O)[C@@H]24	inactive
Cc1ccc(Cn2nnnc2CN2CCC(n3nnc4ccccc43)CC2)cc1	inactive

SMILES	Potency
C[C@H]1CC[C@@]2(NC1)O[C@@H]1C[C@H]3[C@@H]4CC=C5C[C@@H](O)CC[C@]5(C)[C@@H]4CC[C@]3(C)[C@@H]1[C@@H]2C	inactive
COC(=O)C1=C(c2ccc(Cl)c(C(F)(F)F)c2)C[C@@H]2CC[C@H]1N2C(=O)NC1CC1	inactive
CCCOC(=O)c1cncn1C(C)c1ccccc1 (stereo not given)	inactive
Cc1cc(-c2ccc(N)c(C)c2)ccc1N	inactive
Cc1ccc(Cl)cc1N1CCN(C(=O)C2CCC(CNS(=O)(=O)c3cccs3)CC2)CC1 (stereo not given)	inactive
CO[C@]12CC[C@@]3(C[C@@H]1[C@](C)(O)C(C)(C)C)[C@@H]1Cc4ccc(O)c5c4[C@@]3(CCN1CC1CC1)[C@H]2O5	35.5 µM (active)
COc1ccccc1C(=O)N[C@@H]1c2ccccc2C2(CCN(Cc3nc(C(C)C)cs3)CC2)[C@H]1O	35.5 µM (active)
Cc1nnc(NC(=O)c2cccn(Cc3cccc(F)c3)c2=O)s1	inactive
CC[C@H]1CN2CCc3cc(OC)c(OC)cc3[C@@H]2C[C@@H]1C[C@H]1NCCc2cc(OC)c(OC)cc21	39.8 µM (active)
Cc1ccsc1C(=O)C1CCCN(Cc2ccc(O)cc2)C1 (stereo not given)	inactive
COC(=O)C1=C(c2ccc(F)cc2OCc2ccccc2)C[C@@H]2CC[C@H]1N2C(=O)NCc1ccc2[nH]ccc2c1	inactive
CC(Cc1ccccc1)NCCC(c1ccccc1)c1ccccc1 (stereo not given)	20 µM (active)
CCN1C[C@]2(C)CC[C@H](O)[C@@]34[C@@H]5CC6[C@@H](OC)C[C@@](O)([C@@H]5[C@@H]6O)[C@H](C[C@@H]23)[C@H]14	inactive
C[C@]12CC[C@H](O)C[C@@H]1CC[C@H]1[C@H]2CC[C@]2(C)C(=O)CC[C@@H]12	inactive
CC(=CCOc1ccc2ccc(=O)oc2c1)C1=CC(=O)C(C)(C)O1	inactive
CC[N+]1(CCOC(=O)C(O)(c2ccccc2)c2ccccc2)CCCCC1	inactive
CCOP(=O)(OCC)C(O)c1ccc(OC)cc1OC (stereo not given)	inactive
Oc1ccc2c3c1OC1[C@H](O)CC[C@@]4(O)[C@@H](C2)N(CC2CC2)CC[C@]314 (stereo not given in full)	inactive
CC(C)=C[C@@H]1[C@@H](C(=O)OCc2coc(Cc3ccccc3)c2)C1(C)C	inactive
CCCCC1C(=O)NC(=O)N(C2CCCCC2)C1=O (stereo not given)	inactive
O=P1(N(CCCl)CCCl)NC(OO)CCO1 (stereo not given)	inactive
CC1N=C(N)OC1c1ccccc1 (stereo not given)	inactive
